MBD2 DNA inh – blocks human MBD2 binding to methylated DNA; Q9UBB5; hit rate 0.31% among 370,000; TR-FRET, MBD2 binding to methylated oligonucleotide; inhibition, % at 4.4 µM; in the data active = inhibition above about 13%
Target sequence (Q9UBB5 whole entry, looked up): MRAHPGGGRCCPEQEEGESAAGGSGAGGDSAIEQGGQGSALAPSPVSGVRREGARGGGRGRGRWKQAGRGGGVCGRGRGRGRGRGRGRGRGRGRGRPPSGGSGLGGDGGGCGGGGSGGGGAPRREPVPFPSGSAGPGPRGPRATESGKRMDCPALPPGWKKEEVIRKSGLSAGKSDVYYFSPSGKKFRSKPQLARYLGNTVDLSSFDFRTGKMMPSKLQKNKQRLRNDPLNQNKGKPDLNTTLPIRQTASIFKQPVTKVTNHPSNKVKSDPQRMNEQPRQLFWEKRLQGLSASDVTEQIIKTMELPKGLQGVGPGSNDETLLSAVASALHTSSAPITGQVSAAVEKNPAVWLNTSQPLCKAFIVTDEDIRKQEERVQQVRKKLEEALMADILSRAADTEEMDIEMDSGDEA
LEDGF integ inh – blocks HIV-1 LEDGF/p75-dependent DNA integration; inhibition, % at 3.7 µM; TR-FRET IN-LEDGF/p75 DNA integration, Eu/Cy5; hit rate 0.64% among 370,000;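 active = inhibition above the screen-wide mean plus 3 SD, cut at about 13% in these data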;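 also: signal is the Cy5 over europium emission ratio at 671 and 618 nm; 0% = plate median of compound wells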
PRMT1 inh – PRMT1 (human) inhibition, primary screen; recombinant PRMT1, activity-based probe fluorescence polarization; inhibition, % at 2.79 µM; hit rate 1.3% among 370,000; AID 652257; Q99873;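 active = inhibition above about 21% made by adding two undisclosed values, limit read from the data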
UHRF1 MBD2 ctr – blocks human UHRF1 binding to methylated DNA | UHRF1 binding to methylated oligo, TR-FRET | inhibition, % at 4.4 µM | Q96T88 | hit rate 0.75% among 370,000; in the data active = inhibition above about 21%;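 also: UHRF1 SRA domain binding a hemimethylated CpG hairpin DNA probe; 0% = median of test compound wells and 100% = reference inhibitor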
PRMT1 confirm – PRMT1 (human) inhibition, FP confirmation; shares compounds with PRMT1 inh; recombinant His-PRMT1, activity-based probe fluorescence polarization; inhibition, % at 2.79 µM; hit rate 42% among 3,300; AID 687036;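 active = mean inhibition across replicates above the hit cutoff derived for the earlier primary screen, cut at about 22% in these data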
Starred values were filed as active, the others as inactive; / = no result given. Sampled rows, rich in hits. Any-hit rate of the full collection: about 2.5%.

SMILES	MBD2 DNA inh	LEDGF integ inh	PRMT1 inh	UHRF1 MBD2 ctr	PRMT1 confirm
COc1cc(C(=O)CCN2CCC(c3ccccc3)C2)cc(OC)c1OC (configuration not stated)	4	3	32*	4	16
N#CC1=C(N)S[C@@H](C(=O)c2ccc(F)cc2)[C@@H]1c1cccs1	3	3	35*	15	1
CC(=O)Nc1c(O)nc(SCC(=O)Nc2ccc(C(C)=O)cc2)[nH]c1=O	-3	2	59*	-2	19
COc1cccc2c1C(=O)C=C(C)C2=O	2	-3	6	0	/
Cc1ccccc1-c1cccc2c3c([nH]c12)[C@@H]1C[C@H]2[C@@H](CN1CC3)[C@H](C)ON2C	5	-2	0	2	/
Cc1nc2nc(SCC(=O)NCCCN3CCCC3)nn2c(C)c1Cc1ccccc1Cl	4	2	2	3	/
CCCC(NC(=O)C(C)N1CCN(S(=O)(=O)c2ccccc2)CC1)c1ccccc1 (configuration not stated)	0	-3	-1	2	/
COC(=O)c1ccc2nc(-c3ccc(F)cc3)c(Cc3ccccc3C(F)(F)F)n2c1	-2	4	2	5	/
CC1(Oc2ccc(CC#N)cc2)CCN(Cc2ccc(-n3ccnc3)cc2)C1 (configuration not stated)	3	3	-5	0	/
S=c1[nH]nc(COc2ccccc2)n1/N=C/C=C/c1ccco1	7	13	33*	14	1
O=C(O)c1cc(N/N=C/c2ccc(-c3ccc(F)cc3)o2)ccc1Cl	6	10	34*	8	0
Cn1c(SSc2ccc(-c3cccnc3)n2C)ccc1-c1cccnc1	2	-7	69*	6	77*
CCOc1ccc(NC(=O)c2ccc3c(c2)OCCO3)cc1S(=O)(=O)N(CC)CC	0	-9	4	7	/
CC(=Nc1cccc(C)c1)c1sc2ccccc2c1O	0	-5	26*	-3	19
O=C(CSC1=NCCS1)Nc1ccc(S(=O)(=O)NC2CCCCC2)cc1	1	-1	29*	-1	26*
O=C(Nc1cccn2nc(COCCO)nc12)C(c1ccccc1)c1ccccc1	0	-4	7	1	/
C#CCNC(=O)C[C@H]1C[C@@]2(C(=O)OC)C(=C[C@H](COCc3ccccc3)O[C@@H]2C)N(CCCCCCCC)C1=O	2	-1	0	0	/
CCCCCCCCN1CCS(=O)(=O)N(Cc2ccc(C)cc2)C(C(=O)OC)C1 (configuration not stated)	4	1	-3	-1	/
O=[N+]([O-])c1ccccc1C=NN1CCCCCC1	-7	3	26*	-6	5
Cc1c([N+](=O)[O-])c(C(=O)N2CCCC2)nn1C	3	1	-2	0	/
O=C(COc1ccc(F)cc1Cl)Nc1nnc(-c2ccc(F)c(F)c2)o1	0	0	-1	-3	/
CCOc1cc2c(cc1O)C(=NO)CC1C2CCC2(C)C(O)CCC12 (configuration not stated)	2	1	1	4	/
CN1CC=C2C(C#N)=C(N)C(C#N)(C#N)C(Cc3ccccc3)C2C1 (configuration not stated)	-3	-1	45*	-2	11
C=CCN(C(=O)c1csnn1)C(C(=O)NC1CCCCC1)c1ccc(F)cc1 (configuration not stated)	2	-3	0	3	/
O=[N+]([O-])c1cccc(SSc2cccc([N+](=O)[O-])c2)c1	1	-9	83*	-2	95*
O=C(c1ccccc1)N1CCN(C(=O)c2nn3c(C(F)(F)F)cc(-c4ccco4)nc3c2Br)CC1	-1	5	30*	3	3
Cc1ccc(S(=O)(=O)CCSC(=N)N)cc1	-8	-1	25*	-1	7
Cc1ccc(NC(=O)CSc2nc(N)cc(=O)[nH]2)cc1S(=O)(=O)N1CCCCC1	-2	7	44*	2	0

Screening data from PubChem.
